From PubChem BioAssay
Rows were chosen to be rich in hits. Some 2% of all compounds tested hit in one or more screens of this group.
PolyA inh – polyadenylation inhibitors in yeast reporter cells, primary screen, luminescence, S. cerevisiae; S. cerevisiae SKY197-pL101 polyadenylation reporter, beta-gal luminescence; efflux-impaired pdr1/pdr3 knockout yeast; score 100 = 6 SD above DMSO; activity score, % at 12 µM; 300,000 compounds, 0.02% hits;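 active = lowest replicate activity score at least 50, where 100 means six control SD above control mean; inconclusive = lowest score under 50 but half or more replicates reach 50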;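 note: yeast exposed to compound for 9 h at 30 °C; higher score means more reporter readthrough which indicates perturbed polyadenylation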
CR mimetic SO – reduction of superoxide in aged yeast, primary screen, HTS; AID 2690, 2010; S. cerevisiae aged cells, superoxide DHE fluorescence; active compounds read low; superoxide response (% of plate mean), % at 10 µM; 330,000 compounds, 0.18% hits;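 active = superoxide response under a set limit, about three screen SD below normal, cut at about 65% in these data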;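 note: yeast aged for seven days with compound at 30 °C before DHE staining; 100% = average MFI of all compound-treated wells on the plate with controls excluded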
Platelet DG rel – inhibitors of platelet dense granule secretion, primary screen, cell-based, MLPCN, human platelets; human platelet-rich plasma, SFLLRN dense granule ATP release, luminescence; inhibition, %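 (compounds screened at 7.5 µM in platelet-rich plasma)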; 300,000 compounds, 0.22% hits; AID 1663, 2009;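 active = mean replicate score, as percent of positive control, at or above 50; inconclusive = mean below 50 but at least one replicate at or above 50; inactive = mean and every replicate below 50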
Calb FLC – C. albicans growth inhibition with fluconazole, primary screen, CaCi-2 strain, Alamar Blue fluorescence. growth inhibition, % (concentration not given with the values). C. albicans CaCi-2 (fluconazole-resistant clinical isolate) + fluconazole, 48 h. 300,000 compounds, 0.57% hits;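 active = growth inhibition above about 58% in most replicates, limit read from the data, passing the limit was not always enough; inconclusive = exactly half the replicates above a set limit; inactive = most replicates below a set limit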;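 note: all wells also contain fluconazole at 8 µg/ml as a sub-toxic cotreatment; 0% = median of DMSO wells and 100% = median of geldanamycin control wells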
SKKanGAS inh – S. pyogenes SKKanGAS growth inhibitors in kanamycin, primary screen, streptokinase expression inhibitor project, SKKanGAS strain, BacTiter-Glo luminescence. 6 h. inhibition, % at 7.5 µM. 300,000 compounds, 1.3% hits. AID 1662, 2009;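 active = mean replicate score, as percent of positive control median, at least 50; inconclusive = mean below 50 but one replicate at or above 50; inactive = mean and every replicate below 50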;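 note: strain carries kanamycin resistance gene driven by streptokinase promoter and grows in 40 µg/ml kanamycin; loss of luminescence reflects streptokinase promoter inhibition or plain growth inhibition; 0% = median of DMSO wells and 100% = positive control at its reference dose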
Superoxide pick – superoxide lowering in aged yeast cells, confirmation, cherry picked compounds. shares compounds with CR mimetic SO. S. cerevisiae aging, superoxide DHE fluorescence; active compounds read low. superoxide response (% of plate), % at 10 µM. 850 compounds, 1% hits;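 active = superoxide signal below 65% of the plate average of sample wells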;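 note: cells aged with compound for 7 days at 30 degrees C before staining; 100% equals mean DHE fluorescence of all compound wells on the plate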
DHE counter – DHE quenching or ROS scavenging interference in aged yeast, artefact control for yeast caloric restriction mimetic project, S. cerevisiae BY4741, flow cytometry; shares compounds with CR mimetic SO; DHE fluorescence; active compounds read low; fluorescence response, % at 10 µM; 850 tested, under 10 active; AID 435000, 2010;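 active = fluorescence response below 15%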;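 note: percent of the mean fluorescence averaged over all compound wells on the plate; lower means stronger quenching of DHE signal or ROS scavenging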
An asterisk follows results filed as active; ? = inconclusive; / = no result shown.

SMILES	PolyA inh	CR mimetic SO	Platelet DG rel	Calb FLC	SKKanGAS inh	Superoxide pick	DHE counter
COc1ccc(CC(=O)N2CCc3cc(OC)c(OC)cc3C2O)cc1OC (stereo unspecified)	8	101	2	-18	-3	/	/
CN(C)S(=O)(=O)c1ccc(Cl)c(NC(=O)CN2CCN(c3ccccn3)CC2)c1	11	/	-1	0	-4	98	97
COc1cccc(N2CCN(Cc3nc(N)nc(Nc4ccccc4)n3)CC2)c1	-11	96	3	51	34	/	/
COc1cccc(-c2nnc(NC(=O)c3ccccc3Br)o2)c1	11	91	-4	-6	38	/	/
COc1ccccc1C(=O)Nc1nnc(SCC(=O)NC2CCCC2)s1	-2	88	-1	1	-2	/	/
CCc1nnc(NC(=O)c2ccc(-c3ccc([N+](=O)[O-])cc3Cl)o2)s1	-13	96	-6	-13	5	/	/
O=C(CC1CCCCC1)NCCS(=O)(=O)N1CCN(c2ccccc2)CC1	5	64*	11	-2	-5	96	107
CCc1cc2c(SCC#N)ncnc2s1	-1	87	-3	-26	-14	/	/
CCOc1ncccc1C(=O)N1CCN(c2cc(Cl)ccc2C)CC1	21	106	-9	24	7	90	112
COCC(=O)N1CCC(Oc2ccc(C(=O)NCCCC3CCCC3)cc2)CC1	-1	102	-1	-9	1	/	/
O=C(COC(=O)CN1CCSC1=O)Nc1ccc(F)cc1Cl	/	78	/	/	/	/	/
CSc1ncc(Cl)c(C(=O)Nc2ccccc2Cl)n1	-4	98	0	0	-8	101	89
Cc1cccc(CN2C(=O)CCSc3ccc(Cl)cc32)c1	-15	65*	11	-5	3	84	96
COc1cccc(/C=N/NC(=O)COc2cccc3cccnc23)c1O	-4	91	3	-7	27	/	/
Cc1csc(CNC(=O)c2cc(COc3c(C)cccc3C)on2)n1	0	126	8	17	2	/	/
O=c1[nH]c2ccccc2cc1CN(Cc1cccnc1)S(=O)(=O)c1ccc(Cl)cc1	-3	65*	4	21	0	121	104
CCN(CC)C(=O)CSc1nc2ccccc2c(=O)n1-c1cccc(OC)c1	-5	104	-6	-10	3	/	/
O=C(O)CCNC(=O)C12CC3CC(CC(C3)C1)C2	-1	112	3	2	-4	/	/
O=C(CSc1ccccc1)Nc1nccs1	-2	90	-8	-22	-10	/	/
Cc1cc(OCC(=O)N(C)C2CCCCC2)ccc1Cl	-12	90	10	0	11	/	/
O=C(CN1CCN(c2ccccn2)CC1)Nc1ccc(F)cc1	12	98	0	20	-1	96	91
COc1ccc(S(=O)(=O)N2CCCC2)cc1C(=O)O	3	90	-4	7	0	88	98
CC(C)NC(=O)C(=O)Nc1cc2c3c(c1)C(C)C(=O)N3CCC2 (stereo unspecified)	-11	82	1	2	2	/	/
CCc1cccc(C)c1NC(=O)c1ccoc1C	13	64*	-4	5	-6	108	104
CCC(CO)Oc1cc(NCc2ccc(O)cc2)c2ncn(C(C)C)c2c1 (stereo unspecified)	/	65*	/	/	/	83	91
SMILES	PolyA inh	CR mimetic SO	Platelet DG rel	Calb FLC	SKKanGAS inh	Superoxide pick	DHE counter
CN(C)CCNc1ncnc2c1cnn2-c1ccc(Cl)cc1	22	108	-4	1	-1	101	99
Cc1c(C(=O)O)oc2ccc(S(=O)(=O)NC3CCCCCCC3)cc12	-13	63*	-5	-10	4	110	131
COc1cc(C(=O)NC(=S)Nc2ccc3c(c2)OCO3)cc(OC)c1OC	3	109	8	13	18	/	/
CCN(CC)S(=O)(=O)c1ccc2c(c1)N(CC(=O)NCCN1CCOCC1)C(=O)CO2	22	110	-1	2	-1	/	/
O=c1cc(O)c2c(=O)n(C3CCCCC3)c3ccccc3c2o1	14	98	-3	1	27	90	91
CCN1CCCc2cc(CN(CCN3CCOCC3)C(=S)Nc3ccccc3C)ccc21	10	61*	-2	15	-7	105	101
CCOC(=O)C1CCN(C(=O)COC(=O)c2ccccc2C(=O)c2ccc(Cl)cc2)CC1	4	108	6	4	-5	/	/
COCc1cc(=O)n2[nH]cc(-c3ccccc3)c2n1	18	102	1	8	8	/	/
CC1C(=O)N(Cc2ccccc2F)c2ccccc2N1C(=O)c1c(F)cccc1F (stereo unspecified)	16	65*	-7	3	2	92	99
O=C(Cn1cnc2ccccc21)N/N=C/c1ccccn1	19	21*	5	-22	-6	101	111
CC(=O)c1ccc(N2CCN(C(=O)c3ccc(Br)cc3)CC2)c(F)c1	-9	88	-49	10	13	90	109
COc1cc2c(cc1O)CC[C@@H]1[C@@H]2CC[C@]2(C)[C@@H](O)CC[C@@H]12	-6	84	-3	/	-10	/	/
Cc1ccc(NC(=O)C2C(C(=O)O)C3C=CC2C32CC2)cc1 (stereo unspecified)	22	102	-1	79*	3	/	/
COc1ccc(/C=C/C(=O)OCC(=O)c2c(N)n(C)c(=O)n(C)c2=O)cc1	11	91	-19	-2	14	/	/
CCCCn1c(=O)c2c(O)cc(=O)oc2c2ccccc21	22	43*	-5	27	6	115	105
OCCN(CCO)c1ccc(C(c2ccc(Cl)cc2)c2ccc(N(CCO)CCO)cc2Cl)c(Cl)c1	2	62*	-8	2	93*	95	97
COc1ccc(N2CCN(C(=O)c3ccc(C)cc3Cl)CC2)cc1	27	95	4	2	-2	97	91
O=C(NN=C1CCCCCC1)c1cn(-c2ccccc2)nc1-c1ccccc1	2	64*	-1	-16	8	126	103
CCCCOC(=O)CSc1nnc(-c2ccc(Cl)cc2Cl)o1	9	105	0	-6	-5	/	/
